Results from PubChem BioAssay AID504834 (National Center for Advancing Translational Sciences (NCATS), 2011).
The campaign covered roughly 320,000 compounds. About 22,000 (6.9%) were called active. A call without a number means that no potency is given here. Roughly 27% stayed inconclusive and do not appear here. Calls follow the shape of the dose curve; as a rule, active = well fitted inhibition curve with a large enough effect; inconclusive = small, poorly fitted or top-dose-only effect, or another doubt; inactive = no such curve, though single readings can be large or run the other way. The full list was thinned out, with actives kept by preference.

assay: Primary qHTS for delayed death inhibitors of the malarial parasite plastid, 96 hour incubation; details: P. falciparum luciferase reporter growth; series mostly up to 28.7 µM
Description: The goal of this screen is to discover new antimalarial compounds that act by inhibiting the development of the apicoplast in the malarial parasite Plasmodium falciparum. The biochemical processes that make this organelle essential for erythrocytic stage parasites are not well understood. However, antibiotics such as azithromycin and tetracycline, which target the apicoplast translational machinery, have a potent antimalarial effect.
We have developed a cell-based assay that measures parasite growth based on the expression of an integrated copy of a firefly luciferase reporter. To detect small molecules that cause this "delayed death" phenotype, erythrocytes infected with the luciferase-expressing parasites were incubated with compounds for either one or two generations, corresponding to 48 and 96 hours, respectively. Compounds that inhibit parasite growth in the second generation, but not the first, should be enriched in antimalarials that target the apicoplast. Growth inhibition is detected by a decrease in luciferase activity.
Assay Provider: David Fidock and Eric Ekland, Columbia University
Keywords: NIH Roadmap, MLPCN, MLI, MLSMR, qHTS, NCGC, qHTS, malaria, luciferase, viability
Four microliters of infected erythrocytes (2% hematocrit, 0.05% parasitemia final concentration) in culture medium were dispensed and the plates incubated for 96 hours at 37 C in 5% CO2. Two microliters of luciferase detection reagent was added and luminescence was detected by a ViewLux (PerkinElmer) reader.
Potency is read from the fitted curve at half-maximal effect.

Structure (SMILES) | Potency
O=C(Cn1c(NCCO)nc2ccccc21)c1ccc(Cl)cc1Cl | inactive
CCOC(=O)N1CCN(C(=O)COC(=O)c2cccc(S(C)(=O)=O)c2)CC1 | inactive
O=C(Cc1c(Cl)cccc1Cl)NC1CC1 | inactive
CCOC(=O)CSc1nnc(NC(=O)C2CC(=O)N(c3ccc(F)cc3)C2)s1 (centres undefined) | 14.7 µM (active)
O=C(Nc1ccccc1F)C1C2C=CC3(O2)C1C(=O)N(c1cccnc1)C3C(=O)NC1CCCCC1 (centres undefined) | 13.1 µM (active)
CCOC(=O)c1c(C)[nH]c(C)c1S(=O)(=O)N(C)CC(=O)Nc1ccccc1C | inactive
O=C(O)C1CCCN(S(=O)(=O)c2cccc3cccnc23)C1 (centres undefined) | 2.08 µM (active)
COc1ccc(CCNC(=O)CCCCCNC(=O)N2CCn3c2nc2ccccc23)cc1OC | 14.7 µM (active)
COc1ccccc1NC(=O)COC(=O)COc1ccccc1F | inactive
Cc1oc(-c2ccccc2Cl)[n+]([O-])c1C | inactive
COc1ccccc1C(=O)NC(=O)COC(=O)c1ccco1 | inactive
O=c1[nH][nH]c(=O)c2cc(N3CCCC3)ccc12 | 9.28 µM (active)
COc1ccccc1NC(=S)N1CCN(C(c2ccccc2)c2ccccc2)CC1 | inactive
O=C(COc1ccc(F)cc1)N(CC1=CCS(=O)(=O)C1)c1ccccc1 | inactive
CC(C)(C)OC(=O)N1CCC(NC(=O)c2[nH]cnc2C(=O)N[C@@H](Cc2ccccc2)C(=O)OCc2ccccc2)CC1 | 1.47 µM (active)
COc1ccc(C2=NS(=O)(=O)N(C)C(C(=O)N(C)Cc3ccccc3)=C2)cc1 | inactive
CCC(=O)Nc1ccccc1N1CCN(S(C)(=O)=O)CC1 | inactive
CNCC(O)CN1CCN(c2ccccc2OC)CC1 (centres undefined) | inactive
O=C(OCC(=O)N1CCc2ccccc21)C1CCCN1S(=O)(=O)c1ccc(Cl)cc1 (centres undefined) | inactive
CCNC(=O)Nc1ccc(S(=O)(=O)Nc2cnc(C)nc2C)cc1 | inactive
O=C(NCC(=O)N(c1ccccc1)C(C(=O)NCC1CCCO1)c1ccccc1)c1cccs1 (centres undefined) | inactive
COc1ccc(S(=O)(=O)NC(C)C(=O)N2CCCCCC2)cc1 (centres undefined) | inactive
COc1ccccc1CNC(=O)COn1nnc2ccc(S(=O)(=O)N3CCOCC3)cc21 | inactive
CC(=O)c1c(N2CCOCC2)nc(=S)n(-c2cc(C)ccc2C)c1C | inactive
O=C(c1ccc(F)cc1)n1c(=S)nc2ccccn21 | inactive

Structure (SMILES) | Potency
Cc1ccc(N2C(=O)CC(N3CCSCC3)C2=O)c(C)c1 (centres undefined) | inactive
Cc1[nH]n(-c2cccc(Cl)c2)c(=O)c1-c1ccc(Cl)cc1 | 0.415 µM (active)
COc1ccc(S(=O)(=O)N2CCOCC2)cc1NC(=O)CSc1cc(C)ccc1C | 7.38 µM (active)
COC(=O)c1ccc(C(=O)OC)c(NC(=S)N2CCCCC2)c1 | inactive
CCN(CCn1cccn1)C(=O)CC1C(=O)NCCN1Cc1cccc(OC)c1OC (centres undefined) | inactive
CCc1nnc(NC(=O)CSc2nnc(Cc3ccccc3)n2-c2ccc(OC)cc2)s1 | inactive
CCCNS(=O)(=O)c1ccc2c(c1)CCCN2C(C)=O | inactive
CC(Cc1ccccc1)C(=O)N(C)Cc1ccccc1 (centres undefined) | inactive
O=C1COc2ccc(S(=O)(=O)Nc3ccc(OC(F)(F)F)cc3)cc2N1 | inactive
Cc1cc(OCC(=O)N(C)c2c(N)n(Cc3ccccc3)c(=O)[nH]c2=O)c(C(C)C)cc1Cl | inactive
COc1cc(OC)cc(C(=O)NCCSCc2ccc(Cl)cc2)c1 | inactive
CCCCNC(=O)N(O)C1N(/N=C/c2ccc(N(C)C)cc2)C(=S)SC1(C)C (centres undefined) | inactive
CCCCn1c(N)c(N(CCOC)C(=O)CSCC(=O)Nc2cccc(C)c2)c(=O)[nH]c1=O | inactive
Cc1ccc2nc(COc3ccc(N(C)S(=O)(=O)c4ccccc4)cc3)cc(=O)n2c1 | 10.4 µM (active)
CC(=O)c1nc2ccccc2n1Cc1ccccc1 | inactive
Cc1ccc(-c2nn(-c3ccccc3)cc2C(=O)NC2CCC(O)CC2)cc1 (centres undefined) | inactive
COc1ccc(CNc2ncnc3ccccc23)cc1 | inactive
COC(=O)CSc1nnc(NC(=O)CCc2ccccc2)s1 | inactive
CCn1c(-c2ccncc2)n[nH]c1=S | inactive
CCCCn1c(N)c(N(CC(C)C)C(=O)CSc2ccc([N+](=O)[O-])cc2)c(=O)[nH]c1=O | inactive
COC(=O)c1ccc(CNC(=O)c2ccc3oc(C(C)C)nc3c2)cc1 | inactive
Cc1ccc2nc(-c3ccccc3)cc(C(=O)O)c2c1 | inactive
O=C(CNCc1ccco1)Nc1cc(S(=O)(=O)N2CCOCC2)ccc1N1CCCC1 | inactive
Cc1ccc(OCCOCCOc2ccc(Br)cc2/C=N\NC(=O)c2ccncc2)cc1 | 5.22 µM (active)
O=C(O[C@H]1[C@H](Cc2ccccc2)NS(=O)(=O)[C@H]2C[C@@H]3C=C[C@]12O3)c1ccc([N+](=O)[O-])cc1 | inactive

Structure (SMILES) | Potency
Cc1cccnc1NC(=O)c1cccc(S(=O)(=O)N2CCN(c3ccc(F)cc3)CC2)c1 | inactive
CC(=O)OCCOCn1cnn2c(=O)c(Br)c(C)nc12 | inactive
O=C1C(=O)N(CCCO)C(c2ccccc2)/C1=C(\O)c1ccc(Br)cc1 (centres undefined) | inactive
O=C(CCl)Nc1cccc(CP(=O)(c2ccccc2)c2ccccc2)c1 | 6.57 µM (active)
Cc1csc(NC(=O)CSc2nc(=O)n(CCCN(C)C)c3c2CCC3)n1 | inactive
O=C(NC1CCCC1)c1cc(-c2ccccc2)on1 | inactive
CN(CCNC(=O)c1cc2c(-c3ccccc3F)nn(C)c2s1)C1CCCCC1 | inactive
O=S(=O)(NC1CCCC1)c1ccc(-n2cnnn2)cc1 | inactive
O=c1[nH]c(N2CCOCC2)nc2ccccc12 | inactive
CCN(CC)CCCN=Cc1c(O)n(-c2ccc(C)cc2)c(=O)c2ccccc12 | inactive
COc1ccc(OC)c(CCNC(=O)c2nn(C)c3c2CS(=O)(=O)c2ccccc2-3)c1 | inactive
COc1cc(OC)cc(-c2c(-c3cccs3)c3cc(-c4ccc(OC)cc4F)ccc3n2C)c1 | 5.86 µM (active)
CC(C)c1ccc(C2C(C(=O)c3ccco3)=C(O)C(=O)N2CC2CCCO2)cc1 (centres undefined) | inactive
Cc1ccccc1N1CCN(C2CCCN(C(=O)c3ocnc3C)C2)CC1 (centres undefined) | inactive
O=C(NCCCc1ccccc1)C1CCC(=O)N(CCc2ccc(Cl)cc2)C1 (centres undefined) | inactive
Cc1nn(C)c(Cl)c1CN1CCC(Oc2ccc(C(=O)N3CCCC3)cc2)CC1 | inactive
O=C(Nc1ccc(Br)cc1)c1cc(S(=O)(=O)Nc2ccccn2)ccc1Cl | inactive
CCCc1cc(=O)n2[nH]c(C)c(-c3ccc(Cl)cc3)c2n1 | inactive
C[C@H]1CCC(=O)N([C@H](CSc2ccccc2)Cc2ccccc2)CC1 | 11.7 µM (active)
CCOC(=O)c1c(NC(=O)CSc2nccc(=O)[nH]2)sc(C)c1C | inactive
CCOc1ccc(S(=O)(=O)N2CCCCC2)cc1NC(=O)CN1CCCC1c1cccs1 (centres undefined) | 4.65 µM (active)
COc1ccc(N2CCN(C(=O)CN3C(=O)COc4ccccc43)CC2)cc1 | inactive
Nc1ccc(C(=O)NCc2ccccc2)cc1 | inactive
CNC(=O)c1ccc(NC(=O)c2cccc(C(F)(F)F)c2)cc1 | inactive
